Screening results as filed in PubChem.
Rows were chosen to be rich in hits. Some 7.6% of all compounds tested hit in one or more screens of this group.
ELG1 DNA repair – blocks ELG1-dependent DNA repair in HEK293T cells; Potency, µM (doses to about 46.1 µM), for the others: at the highest dose activity change, negative = inhibition, hits mostly inhibitors; HEK293T ELG1-luciferase reporter, luminescence, 16 h; DNA damage induced by 5-fluorouridine; 330,000 compounds, 2.3% hits; also: potency is read from the fitted curve at half-maximal effect; % is scaled to controls: 0 for no effect and ±100 for the full control effect; nearly all actives have a fitted effect of over 55% in size
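Step one: seed 2,000 cells per well. Step two: pin-transfer compound or DMSO alongside 5-fluorouridine. Step three: incubate 16 hr, 37 °C, 5% CO2. Step four: add ONE-Glo, wait 30 min, read luminescence.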
p53 reactivator – restores transcriptional activity of mutant p53; H1299 p53-A138V BP100-luciferase reporter, luminescence, 24 h; Potency, µM (titrated, usually from 92.2 µM), for inactives: at the top dose activity change, positive = activation, most hits filed as activators; 320,000 compounds, 0.063% hits; AID 504706; also: potency is read from the fitted curve at half-maximal effect; % of control where 0% means no effect; nearly all actives have a fitted effect of over 45% in size
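H1299 (p53-null), stable ts p53-A138V + BP100-Luc; 1000 cells/well, Opti-MEM/10% FBS; cpd 4 pt, 1:5; 24 h, 37 deg C, 5% CO2; detection reagent 10 min RT; luminescence.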
VP16 counter – inhibits Gal4-VP16 luciferase reporter, ROR gamma counter-screen | Potency, µM (titrated, usually from 53.6 µM), inactives show top-dose activity, negative = inhibition, most hits filed as inhibitors | Drosophila S2 Gal4-VP16 UAS-luciferase, luminescence, 20 h | 310,000 compounds, 3.5% hits;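 also: Gal4-VP16 expression switched on by copper sulfate through the metallothionein promoter; potency is read from the fitted curve at half-maximal effect; % is scaled to controls: 0 for no effect and ±100 for the full control effect; nearly all actives have a fitted effect of over 50% in size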
Giardia kill – kills Giardia lamblia; 340,000 compounds, 0.15% hits; Giardia lamblia trophozoite viability; activity change, % at 7.66 µM, hits read low; in the data active = activity change below about -80%; inconclusive = between about -30% and that limit;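 also: parasites exposed to compound for two days anaerobically before the ATP read; % is scaled to controls: 0 for no effect and ±100 for the full control effect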
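Luminescent ATP signal served as the viability read-out, measured 15-30 min after adding ATP detection reagent to trophozoites that had been incubated with compounds for 48 hrs at 37 deg C anaerobically at 100 cells/well.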
BRCA1 expr act – increases BRCA1 expression | MCF7-BRCA1-FFLuc reporter, luminescence, 48 h; response scale: scaled: vehicle 0%, 10 µM genistein 100% | Potency, µM (doses to about 46.1 µM), inactives show top-dose activation, usual class: activators | 380,000 compounds, 1.1% hits; also: potency is read from the fitted curve at half-maximal effect; nearly all actives have a fitted effect of over 80% in size
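Activators of BRCA1 expression were detected as increased firefly luciferase luminescence in engineered MCF7 cells after 48 h compound incubation. Signals were scaled to genistein 10 microM as full activation.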
RORg inh – ROR gamma (mouse) transcription inhibition; 310,000 compounds, 5.4% hits; Potency, µM (top dose mostly 53.6 µM), for the others: at the highest dose activity change, negative = inhibition, hits mostly inhibitors; Drosophila S2 Gal4-RORgamma UAS-luciferase reporter, 20 h; also: potency is read from the fitted curve at half-maximal effect; % is scaled to controls: 0 for no effect and ±100 for the full control effect; nearly all actives have a fitted effect of over 60% in size
Target sequence (P51450 whole entry, looked up, the tested form may be a part): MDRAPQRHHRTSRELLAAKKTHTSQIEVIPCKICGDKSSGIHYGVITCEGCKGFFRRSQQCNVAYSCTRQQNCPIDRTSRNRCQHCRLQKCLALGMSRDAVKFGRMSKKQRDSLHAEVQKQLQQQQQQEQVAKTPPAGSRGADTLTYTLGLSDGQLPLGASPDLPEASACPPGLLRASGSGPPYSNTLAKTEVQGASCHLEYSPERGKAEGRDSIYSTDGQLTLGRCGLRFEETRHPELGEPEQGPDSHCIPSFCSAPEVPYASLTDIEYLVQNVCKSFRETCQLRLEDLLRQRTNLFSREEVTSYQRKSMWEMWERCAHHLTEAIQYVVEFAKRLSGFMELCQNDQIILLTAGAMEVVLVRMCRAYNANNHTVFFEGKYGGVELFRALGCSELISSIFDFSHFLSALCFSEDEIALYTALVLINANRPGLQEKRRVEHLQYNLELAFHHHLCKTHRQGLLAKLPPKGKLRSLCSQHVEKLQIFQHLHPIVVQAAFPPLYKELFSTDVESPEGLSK
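Schneider cells (Drosophila), stable Gal4 DBD–ROR gamma + UAS-luc; 1 hr cmpd preincubation; Cu2+ induction 700 uM final; 20 hr ambient; luminescence.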
Numbers without * were called inactive; ? = inconclusive; . = no result given; [ ] = remark or other dose. Unless noted, calls follow the shape of the dose curve; as a rule, active = well fitted curve in the direction sought with a large enough effect; inconclusive = small, poorly fitted or top-dose-only effect, or another doubt; inactive = no such curve, though single readings can be large; an effect the other way counts as inactive or inconclusive.

SMILES | ELG1 DNA repair | p53 reactivator | VP16 counter | Giardia kill | BRCA1 expr act | RORg inh
COc1ccc(OC)c(CCNC(=O)Cn2nc(C)c3c(C)n(-c4ccccc4)nc3c2=O)c1 | 7.3µM* | 4.0% | -5.1% | -1.4 | 0.0% | -16.8%
Cc1cc2nc(Sc3c([N+](=O)[O-])nc(C)n3Cc3ccccc3)[nH]c2cc1C | ? | -39.1% | 8.91µM* | 3.2 | -65.1% | 12.6µM*
CCOC(=O)c1cccc(N/C=C/C(=O)c2ccc(OC)c(OC)c2)c1 | ? | 15.6% | -15.1% | -7.6 | 87.2% | ?
Cc1ccc(N(C(=O)Cn2nnc3ccccc32)C(C(=O)NCc2ccco2)c2ccc(C)o2)cc1 (configuration not stated) | -7.7% | 1.7% | -2.7% | -17.2 | -31.8% | -11.9%
CC(=O)N1CCC2(CC1)CN(c1cccc(-c3ccccc3)c1)C2 | . | . | 12.6µM* | . | . | 20.1%
Cc1cc(S(=O)(=O)N(Cc2ccc(C(C)C)cc2)CC2CCCO2)ccc1-n1cnnn1 (configuration not stated) | 16.4µM* | 0.1% | -3.4% | -0.7 | -52.2% | 2.1%
CC(C)CCC(CCNCc1ccccn1)c1ccc(Cl)cc1 (configuration not stated) | -26.7% | 0.3% | -13.3% | -23.6 | -30.6% | 11.2µM*
Cc1nnc(C)n1/N=C/c1cccn1C | 27.5% | 2.2% | 1.5% | 0.7 | -1.9% | 20.3%
O=S(=O)(c1cccc(Br)c1)N1CCN(c2ccnc3cc(Cl)ccc23)CC1 | -24.6% | -10.9% | ? | 9.1 | -50.0% | 39.2%
CCCCCCC[n+]1c(/C=C/c2ccc(N(C)C)cc2)sc2ccccc21 | . | . | . | . | -11.6% | .
CCOCc1c(C(=O)Nc2cc(OCC)c(N3CCOCC3)cc2OCC)oc2ccccc12 | 13µM* | 2.9% | -7.0% | 12.0 | 0.0% | -0.2%
CC(C)N(C(=O)[C@H]1CC(CC(=O)NCCN2CCOCC2)C(=O)N2CCc3c([nH]c4ccccc34)[C@]12C)C(C)C (some centres not stated) | 5.8% | -2.0% | . | -4.5 | -4.8% | .
CCOC(=O)C1CCN(CCCSc2ccc(C)cc2)CC1 | . | . | . | 20.8 | -1.8% | .
COc1ccc(CC(=O)Nc2ccccc2-c2ccccc2)cc1OC | -27.3% | -2.5% | -28.8% | -4.3 | -18.0% | 26.9%
C/C(=N\NC(=O)c1ccc(CN2CCc3ccccc3C2)cc1)c1ccccc1O | 3.26µM* | 20.8% | 2.51µM* | 0.2 | -55.1% | 0.891µM*
CCCC(=O)OC/C(O)=C(\C#N)c1nc2ccccc2[nH]1 | ? | -5.1% | ? | -4.2 | -8.7% | 3.98µM*
CCCCCCC=O | . | . | -8.8% | . | . | -18.6%
Cc1ccc(-n2c(C)cc(/C=N/NC(=O)c3ccc(CN4CCOCC4)cc3)c2C)cc1 | -3.3% | 1.1% | ? | -1.1 | -43.4% | 7.94µM*
Cc1ccc(NC(=O)C(=O)c2c(-c3ccccc3)cc3ccccn23)cc1S(=O)(=O)N1CCOCC1 | 9.2µM* | -5.6% | -4.9% | 0.2 | 1.7%[1.84 µM] | 8.3%
O=C([C@H]1O[C@@H](n2ccc(=O)[nH]c2=O)[C@H](O)[C@@H]1O)N1CCN(Cc2ccccn2)CC1 | . | . | . | . | 13.4% | .
O=C(NC(=S)Nc1cccc2ncccc12)c1ccccc1 | -13.7% | 1.8% | ? | -11.0 | 0.0% | 7.94µM*
COc1ccc(/C=N/NC(=S)Nc2ccccc2)cc1COc1ccccc1F | -0.6% | -4.8% | 3.16µM* | . | . | 2.24µM*
COc1ccc(NC(=O)c2cc(-c3ccc(C)o3)nc3ccccc23)cc1OC | 14.6µM* | ? | -1.6% | -3.1 | 89.6% | 15.8%
CN(C)c1ccc(/C=C2\C(=O)Nc3ccccc32)c2ccccc12 | . | . | -6.6% | . | . | 19.4%
COc1ccc(/C=C2\SC(=S)N(CCC(=O)Nc3cccc(O)c3)C2=O)cc1OC | 2.3% | 2.0% | ? | ? | 0.9% | ?
SMILES | ELG1 DNA repair | p53 reactivator | VP16 counter | Giardia kill | BRCA1 expr act | RORg inh
NC[C@@H]1O[C@H](c2ccccc2)Cc2c1ccc(O)c2O | . | . | 25.1µM* | . | . | 28.2µM*
COc1ccc(-c2sc3ccccc3c2C#Cc2cncn2C)cc1 | ? | -3.3% | . | 5.7 | 0.0% | .
C=CCn1c(SCC(=O)NCc2ccco2)nc2sc3c(c2c1=O)CCCC3 | 7.1% | -1.6% | 5.4% | -0.4 | -1.7% | -6.4%
FC(F)(F)c1cnc(N2CCCN(C(=S)Nc3ccccc3)CC2)c(Cl)c1 | 1.0% | 5.7% | ? | -0.1 | -18.6% | 7.94µM*
FC(F)(F)c1cccc(NC(=S)Nc2cccc(NC(=S)Nc3cccc(C(F)(F)F)c3)n2)c1 | ? | 10.6% | ? | 0.7 | -41.0% | 5.01µM*
Cc1nn(-c2ccccc2)c(C)c1/C=N/NC(=O)c1cc(C23CC4CC(CC(C4)C2)C3)[nH]n1 | 16.4µM* | -7.6% | -20.2% | 23.6 | -94.7% | 12.6%
Cc1ccc(-c2ccc(CCC(=O)O)n2-c2cccc(C(=O)O)c2)cc1 | ? | ? | -5.9% | 8.5 | 7.08µM* | -1.5%
CCOC(=O)C1=C(C)NC(SC)=C(C#N)C1CC(C)C (configuration not stated) | 10.3µM* | 0.8% | -2.2% | 5.6 | -50.8% | -7.2%
CSc1ccc(-c2ccco2)nn1 | ? | ? | -0.5% | 6.8 | ? | 8.0%
COc1cccc2c(=O)cc(C)n(CC(=O)Nc3cccc(C)c3)c12 | ? | -12.1% | 11.2µM* | 7.7 | -46.4% | ?
COc1ccccc1-n1c(-c2ccco2)n[nH]c1=S | -2.6% | 4.2% | -1.8% | -12.3 | 21.2% | -41.1%
CCCCNC(=S)N=Nc1c(O)n(Cc2ccccc2)c2ccccc12 | -2.5% | 2.5% | 6.31µM* | -2.5 | -31.4% | 6.31µM*
CC1(CCc2ccccc2)NC(=S)N(c2ccc(Cl)cc2)N1 (configuration not stated) | 22.3% | 9.8% | ? | -11.6 | -22.2% | 10µM*
COc1ccc(NC(=S)Nc2ccccc2)cn1 | 11.1% | 5.5% | 26.2% | -8.5 | 0.6% | -12.1%
CCOc1ccc(NC(=O)Nc2cc(C(C)C)c(O)cc2C)cc1 | ? | 2.4% | 1.9% | 2.7 | 3.7% | 33.3%
CC(C)=CCOc1ccc2ccc(=O)oc2c1 | ? | 2.9% | 0.8% | 1.5 | 5.5% | 1.2%
Cc1cccc(C)c1Nc1c(-c2ccccn2)nc2ccccn12 | ? | ? | -9.4% | 13.2 | -71.5% | 11.2µM*
CCn1cc(C(=O)NCCc2ccc(OC)c(OC)c2)c(=O)c2cc(S(=O)(=O)N3CCC(C)CC3)ccc21 | . | . | . | . | -30.5% | .
O=C(CNC(=O)c1cccs1)N/N=C/c1ccccc1[N+](=O)[O-] | ? | 20.7% | 13.0% | -19.3 | ? | 13.8%
CCCc1[nH]nc2c1C(c1ccc(O)cc1OCC)C(C#N)=C(N)O2 (configuration not stated) | -2.5% | -1.3% | -10.7% | 12.4 | -11.2% | -17.7%
COc1ccc(NC(=O)C(=O)N/N=C\c2ccc(CNC(=O)C(=O)Nc3ccc(C)c(C)c3)o2)c(OC)c1 | -6.9% | . | 3.16µM* | 22.5 | -10.3% | 11.0%[1.91 µM]
